Assay results published in the supplement of paper PMC12282887.
± gives the standard deviation of the averaged measurements.

Experiments:
Assay in all cases: promoter activity interaction Z-score (Lux/OD deviation from empty-vector control); higher = stronger promoter induction by the compound
[1] = system: E. coli BW25113 tolCp lux reporter
In short: (§1)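 Four 1:2 dilutions of each compound were tested in biological duplicates on E. coli BW25113 carrying low-copy luxCDABE promoter reporters, either wild type or deleted for one of three genes. Cultures of 40 µl LB Lennox in 384-well plates were kept at 37°C and read for OD600 and luminescence every 30 min for 12 h. Integration windows were 0–8 h for wild type and 1–9 h for deletion strains, and wells under 10% of the median growth value were discarded. The score is a Z-transformed residual of growth-normalised luminescence relative to a control fit.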

[2] = system: E. coli BW25113 acrABp lux reporter
In short: as §1

[3] = system: E. coli BW25113 micFp lux reporter
In short: as §1

[4] = system: E. coli BW25113 ompFp lux reporter
In short: as §1

[5] = system: E. coli BW25113 robp lux reporter
In short: as §1

[6] = system: E. coli BW25113 soxSp lux reporter
In short: as §1

[7] = 0.02 µg/ml, genetic background: wild type
[8] = 0.02 µg/ml, genetic background: ΔmarA
[9] = 0.02 µg/ml, genetic background: Δrob
[10] = 0.02 µg/ml, genetic background: ΔsoxS
[11] = 0.04 µg/ml, genetic background: wild type
[12] = 0.04 µg/ml, genetic background: ΔmarA
[13] = 0.04 µg/ml, genetic background: Δrob
[14] = 0.04 µg/ml, genetic background: ΔsoxS
[15] = 0.079 µg/ml, genetic background: wild type
[16] = 0.079 µg/ml, genetic background: ΔmarA
[17] = 0.079 µg/ml, genetic background: Δrob
[18] = 0.079 µg/ml, genetic background: ΔsoxS
[19] = 0.16 µg/ml, genetic background: wild type
[20] = 0.16 µg/ml, genetic background: ΔmarA
[21] = 0.16 µg/ml, genetic background: Δrob
[22] = 0.16 µg/ml, genetic background: ΔsoxS

COc1ccc2cc3[n+](cc2c1OC)CCc1cc2c(cc1-3)OCO2 [Berberine]
promoter activity interaction Z-score ([1]; 84.1 µg/ml, genetic background: Δrob): 0.496 ± 0.28
promoter activity interaction Z-score ([1]; 84.1 µg/ml, genetic background: ΔsoxS): -0.159 ± 0.1
promoter activity interaction Z-score ([1]; 168.2 µg/ml, genetic background: wild type): 0.2 ± 1.1
promoter activity interaction Z-score ([1]; 168.2 µg/ml, genetic background: ΔmarA): -0.272 ± 1.3
promoter activity interaction Z-score ([1]; 168.2 µg/ml, genetic background: Δrob): 0.279 ± 0.36
promoter activity interaction Z-score ([1]; 168.2 µg/ml, genetic background: ΔsoxS): 1.31 ± 0.19

C[C@@H](O)[C@H]1C(=O)N2C(C(=O)O)=C(SCCNC=N)C[C@H]12 [Imipenem]
promoter activity interaction Z-score [2, 7]: 0.313 ± 0.12
promoter activity interaction Z-score [2, 8]: 1.28 ± 1.8
promoter activity interaction Z-score [2, 9]: 0.353 ± 0.18
promoter activity interaction Z-score [2, 10]: 0.0665 ± 0.11
promoter activity interaction Z-score [2, 11]: 0.296 ± 0.28
promoter activity interaction Z-score [2, 12]: 0.881 ± 0.37
promoter activity interaction Z-score [2, 13]: 0.492 ± 0.11
promoter activity interaction Z-score [2, 14]: -0.0993 ± 0.31
promoter activity interaction Z-score [2, 15]: 0.282 ± 0.4
promoter activity interaction Z-score [2, 16]: -0.701 ± 0.22
promoter activity interaction Z-score [2, 17]: 0.209 ± 0.086
promoter activity interaction Z-score [2, 18]: 0.325 ± 0.52
promoter activity interaction Z-score [2, 19]: 0.0724 ± 0.69
promoter activity interaction Z-score [2, 20]: -0.226 ± 0.46
promoter activity interaction Z-score [2, 21]: 0.107 ± 0.094
promoter activity interaction Z-score [2, 22]: 0.865 ± 0.24
promoter activity interaction Z-score [3, 7]: -0.142 ± 0.16
promoter activity interaction Z-score [3, 8]: 0.0296 ± 0.051
promoter activity interaction Z-score [3, 9]: -0.0038 ± 0.09
promoter activity interaction Z-score [3, 10]: -0.119 ± 0.17
promoter activity interaction Z-score [3, 11]: 0.0424 ± 0.3
promoter activity interaction Z-score [3, 12]: 0.0155 ± 0.0044
promoter activity interaction Z-score [3, 13]: 0.104 ± 0.069
promoter activity interaction Z-score [3, 14]: -0.24 ± 0.14
promoter activity interaction Z-score [3, 15]: -0.145 ± 0.082
promoter activity interaction Z-score [3, 16]: -0.07 ± 0.02
promoter activity interaction Z-score [3, 17]: -0.0557 ± 0.0065
promoter activity interaction Z-score [3, 18]: 0.206 ± 0.3
promoter activity interaction Z-score [3, 19]: -0.0706 ± 0.42
promoter activity interaction Z-score [3, 20]: -0.131 ± 0.072
promoter activity interaction Z-score [3, 21]: -0.0161 ± 0.083
promoter activity interaction Z-score [3, 22]: 0.512 ± 0.49
promoter activity interaction Z-score [4, 7]: 0.592 ± 0.022
promoter activity interaction Z-score [4, 8]: 0.885 ± 0.097
promoter activity interaction Z-score [4, 9]: 0.602 ± 0.084
promoter activity interaction Z-score [4, 10]: 0.271 ± 0.35
promoter activity interaction Z-score [4, 11]: 0.679 ± 0.22
promoter activity interaction Z-score [4, 12]: 0.662 ± 0.21
promoter activity interaction Z-score [4, 13]: 0.743 ± 0.19
promoter activity interaction Z-score [4, 14]: 0.276 ± 0.85
promoter activity interaction Z-score [4, 15]: 0.372 ± 0.28
promoter activity interaction Z-score [4, 16]: 0.257 ± 0.3
promoter activity interaction Z-score [4, 17]: 0.789 ± 0.66
promoter activity interaction Z-score [4, 18]: 0.142 ± 0.038
promoter activity interaction Z-score [4, 19]: 0.851 ± 0.33
promoter activity interaction Z-score [4, 20]: 1.19 ± 0.16
promoter activity interaction Z-score [4, 21]: 1.34 ± 0.058
promoter activity interaction Z-score [4, 22]: 1.39 ± 0.5
promoter activity interaction Z-score [5, 7]: 0.863 ± 0.1
promoter activity interaction Z-score [5, 8]: 1.42 ± 0.61
promoter activity interaction Z-score [5, 9]: 1.13 ± 0.1
promoter activity interaction Z-score [5, 10]: 0.38 ± 1.6
promoter activity interaction Z-score [5, 11]: 1.42 ± 0.9
promoter activity interaction Z-score [5, 12]: 0.964 ± 0.54
promoter activity interaction Z-score [5, 13]: 0.862 ± 0.23
promoter activity interaction Z-score [5, 14]: -0.648 ± 0.39
promoter activity interaction Z-score [5, 15]: 0.399 ± 0.46
promoter activity interaction Z-score [5, 16]: -0.467 ± 0.12
promoter activity interaction Z-score [5, 17]: -0.0634 ± 0.12
promoter activity interaction Z-score [5, 18]: 0.149 ± 0.0074
promoter activity interaction Z-score [5, 19]: 0.582 ± 0.12
promoter activity interaction Z-score [5, 20]: -0.0297 ± 0.2
promoter activity interaction Z-score [5, 21]: 0.845 ± 0.3
promoter activity interaction Z-score [5, 22]: 0.155 ± 0.23
promoter activity interaction Z-score [6, 7]: 0.0906 ± 0.0094
promoter activity interaction Z-score [6, 8]: -0.0591 ± 0.084
promoter activity interaction Z-score [6, 9]: 0.0225 ± 0.12
promoter activity interaction Z-score [6, 10]: -0.179 ± 0.12
promoter activity interaction Z-score [6, 11]: 0.124 ± 0.076
promoter activity interaction Z-score [6, 12]: 0.161 ± 0.03
promoter activity interaction Z-score [6, 13]: 0.187 ± 0.23
promoter activity interaction Z-score [6, 14]: -0.163 ± 0.26
promoter activity interaction Z-score [6, 15]: 0.146 ± 0.15
promoter activity interaction Z-score [6, 16]: -0.0799 ± 0.11
promoter activity interaction Z-score [6, 17]: -0.00226 ± 0.029
promoter activity interaction Z-score [6, 18]: 0.121 ± 0.18
promoter activity interaction Z-score [6, 19]: 0.0824 ± 0.27
promoter activity interaction Z-score [6, 20]: -0.0185 ± 0.033
promoter activity interaction Z-score [6, 21]: -0.0171 ± 0.17
promoter activity interaction Z-score [6, 22]: 0.177 ± 0.52
promoter activity interaction Z-score [1, 7]: 0.541 ± 0.2
promoter activity interaction Z-score [1, 8]: 0.817 ± 0.21
promoter activity interaction Z-score [1, 9]: -0.144 ± 0.41
promoter activity interaction Z-score [1, 10]: -0.241 ± 0.51
promoter activity interaction Z-score [1, 11]: 0.146 ± 1.3
promoter activity interaction Z-score [1, 12]: 0.917 ± 0.58
promoter activity interaction Z-score [1, 13]: 1.47 ± 0.4
promoter activity interaction Z-score [1, 14]: -1.38 ± 0.5
promoter activity interaction Z-score [1, 15]: 0.00539 ± 0.13
promoter activity interaction Z-score [1, 16]: -0.369 ± 0.35
promoter activity interaction Z-score [1, 17]: 0.295 ± 0.094
promoter activity interaction Z-score [1, 18]: -0.148 ± 0.41
promoter activity interaction Z-score [1, 19]: -0.803 ± 0.044
promoter activity interaction Z-score [1, 20]: 0.117 ± 0.52
promoter activity interaction Z-score [1, 21]: 0.323 ± 0.18
promoter activity interaction Z-score [1, 22]: 0.105 ± 0.88
